The text below walks through data of PubChem BioAssay (NCATS).

The structures appear in SMILES notation. Inconclusive results are not listed. Values without a mark were called inactive. Calls of active or inactive are those of the source. The call rests on the fitted dose curve; in most records, active means well fitted inhibition curve with a large enough effect; inconclusive means small, poorly fitted or top-dose-only effect; inactive means no such curve, though single readings can be large or run the other way.

In test [1] the test system is Zika virus NS2B-NS3 protease (unlinked complex). As to the kind of experiment: Primary screen GU Rhodamine qHTS for Zika virus inhibitors: Unlinked NS2B-NS3 protease assay (AID 1347159). Further: nearly all actives have a fitted effect of over 60% in size. The method in brief:
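A qHTS format was used, with compound concentrations ranging up to 114 microM. Each compound was preincubated with 25 nM NS2B-NS3 protease, and the substrate was then added at 1.5 microM. Curves were fitted with a 4-parameter Hill model.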

Test [2] deals with Zika virus NS2B-NS3 protease (linked construct). As to the kind of experiment: Primary screen NINDS Rhodamine qHTS for Zika virus inhibitors (AID 1347160). Further: nearly all actives have a fitted effect of over 55% in size. The method in brief:
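Kinetic fluorescence (Ex 480 nm, Em 540 nm) over 15 min with 1.5 microM Rhodamine110 peptide and 25 nM linked protease.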
On the % scale 0 is the no-effect control and ±100 the full control effect; potency means the concentration at half of the fitted maximal effect.

Take `CCC(C)CNCC(=O)N1CCC2SC=CC2C1COc1cccc(C)c1` (configuration not stated): the Potency result in test [1] and in test [2] was “inactive” each time.
In the case of `C[C@@H]1O[C@@H](O[C@H]2[C@H](OC(=O)[C@]34CCC(C)(C)C[C@H]3C3=CCC5[C@@]6(C)C[C@H](O)[C@H](O[C@@H]7O[C@H](CO)[C@@H](O)[C@H](O)[C@H]7O)[C@](CO)(C(=O)O)C6CC[C@@]5(C)[C@]3(C)C[C@H]4O)OC[C@H](O)[C@@H]2O)[C@H](O)[C@H](O)[C@H]1O[C@@H]1OC[C@@H](O)[C@H](O[C@@H]2OC[C@](O)(CO)[C@H]2O)[C@H]1O` (some centres not stated), the values for the activity change, negative = inhibition in test [1] and in test [2] were 10.7% [at 19.1 µM] and 31.9% [at 10.7 µM], respectively.
For `Cc1ccc(NC(=O)C(C)C)cc1C1CCN(Cc2ccc(Oc3ccc(F)c(F)c3)cc2)CC1`, the Potency entry in test [1] and in test [2] was “inactive” each time.
With `Cc1cc2c(N3CCCC3)nc(N3CCCC3)nc2n1C`, the Potency result in test [1] and in test [2] was “inactive” throughout.
Regarding `CCOC(=O)N1CCC(N2CCC[C@@H](NC(=O)c3ccccc3C)C2)CC1`, the Potency result in test [1] and in test [2] was “inactive” throughout.
Consider `COc1cc(O)cc(OC2OC(CO)C(O)C(O)C2O)c1` (configuration not stated), for which the Potency result in test [1] and in test [2] was “inactive” each time.
For `COC1C=C(C)C(O)(CO)C2(C)CCCC(C)(C)C12` (configuration not stated), the Potency result in test [1] and in test [2] was “inactive” in each case.
Take `C[C@@H]1O[C@@H](O[C@H]2[C@H](OC(=O)[C@]34CCC(C)(C)C[C@H]3C3=CCC5[C@@]6(C)C[C@H](O)[C@H](O[C@@H]7O[C@H](C(=O)O)[C@@H](O)[C@H](O)[C@H]7O)[C@@](C)(CO)C6[C@H](O)C[C@@]5(C)[C@]3(C)C[C@H]4O)O[C@@H](CO)[C@@H]2O)[C@H](O)[C@H](O)[C@H]1O[C@@H]1OC[C@@H](O)[C@H](O[C@H]2OC[C@](O)(CO)[C@H]2O)[C@H]1O` (some centres not stated): the activity change, negative = inhibition is 13.4% [at 19.1 µM] in test [1] and -5.61% [at 10.7 µM] in test [2].
As for `CNC(=O)c1cc(Oc2ccc(NC(=O)c3cccc(C(F)(F)F)c3)cc2)ccn1`, the Potency entry in test [1] and in test [2] was “inactive” throughout.
Take `C=C1C(=O)OC2C(OC(=O)C=C(C)C)C(C)=C3C(=O)C=C(C)C3C(O)C12` (configuration not stated): the Potency entry in test [1] and in test [2] was “inactive” in each case.
Take `CCOC(=O)N1CCC(CN(Cc2ccc(Cl)cc2)Cc2ccc([N+](=O)[O-])s2)C1` (configuration not stated): the Potency result in test [1] and in test [2] was “inactive” in each case.
For the compound `C[C@@H]1O[C@@H](O[C@H]2[C@@H]3C=CO[C@@H](O[C@@H]4O[C@H](CO)[C@@H](O)[C@H](O)[C@H]4O)[C@@H]3[C@@]3(CO)O[C@@H]23)[C@H](O)[C@H](OC(=O)/C=C/c2ccccc2)[C@H]1O`, the Potency entry in test [1] and in test [2] was “inactive” each time.
For `Clc1cccc(COc2cncc(N3CCNCC3)n2)c1`, the Potency result in test [1] and in test [2] was “inactive” in each case.
`COc1ccc(CCc2nc3c(C)c(-c4c(C)noc4C)c(C)cc3n2CCN2CCOCC2)cc1`: the Potency entry in test [1] and in test [2] was “inactive” in each case.
Turning to `CNC(=O)COC(=O)N1CCC(CCc2ccc(Cl)cc2)CC1`, the Potency result in test [1] and in test [2] was “inactive” in each case.
Take `CCNC(=O)N1CCCN(c2ccc(C(=O)NCCc3ccc(Cl)cc3Cl)cc2NC(=O)c2cccc(Cl)c2)CC1`: the Potency entry in test [1] and in test [2] was “inactive” in each case.
As for `CC[C@@H]1C[C@]1(NC(=O)[C@@H]1C[C@@H]2CN1C(=O)[C@H](C(C)(C)C)NC(=O)OCC(C)(C)CCCCc1cccc3c1CN(C3)C(=O)O2)C(=O)NS(=O)(=O)C1CC1`, the Potency in test [1] is 28.2 µM (active); in test [2], 22.4 µM (active).
Consider `Oc1ccc(-c2cnc3ccc(NCc4ccco4)nn23)cc1`, for which the Potency result in test [1] and in test [2] was “inactive” throughout.
For the compound `CC(C)(O)C1Cc2c(ccc(C(=O)CCc3ccccc3)c2O)O1` (configuration not stated), the Potency entry in test [1] and in test [2] was “inactive” throughout.
As for `CC(C)S(=O)(=O)NC[C@@H]1CC(c2ccc(N3CCCC3)c(F)c2)=NO1`, the Potency entry in test [1] and in test [2] was “inactive” each time.
With `C[C@@H]1O[C@@H](O[C@H]2[C@@H](OC(=O)[C@]34CCC(C)(C)CC3C3=CCC5[C@@]6(C)C[C@H](O)[C@H](O[C@@H]7O[C@H](CO)[C@@H](O)[C@H](O)[C@H]7O[C@@H]7OC[C@@H](O)[C@H](O)[C@H]7O)[C@@](C)(C(=O)O)C6CC[C@@]5(C)[C@]3(C)CC4)OC[C@H](O)[C@@H]2O)[C@H](O)[C@H](O)[C@H]1O[C@@H]1OC[C@@H](O)[C@H](O)[C@H]1O` (some centres not stated), the activity change, negative = inhibition was 46.4% [at 19.1 µM] in test [1] and 21.4% [at 10.7 µM] in test [2].
For the compound `N#Cc1ccc(Nc2nc(-c3ccc(O)cc3O)cs2)cc1C(F)(F)F`, the Potency was 10 µM (active) in test [1] and 17.8 µM (active) in test [2].
As to `COc1ccc2nc(-c3cc(OC)c(OC)c(OC)c3)cc(C(=O)NCC(=O)Nc3ccc(C(C)=O)cc3)c2c1`, the Potency entry in test [1] and in test [2] was “inactive” throughout.
As for `O=C(NCCCN1CCC2(CC1)OCc1ccccc12)[C@H]1CCCN1Cc1ccccc1`, the Potency result in test [1] and in test [2] was “inactive” in each case.
With `C=C1C(=O)OC2/C=C(\CO)CC/C=C(\C=O)C(OC)C(OC(=O)C(C)CC)C12` (configuration not stated), the Potency result in test [1] and in test [2] was “inactive” throughout.
As to `CCNc1nc(Nc2cc(F)c(C(=O)N3CCOCC3)cc2OC)ncc1C(F)(F)F`, the Potency entry in test [1] and in test [2] was “inactive” throughout.
On to `COC(=O)c1ccc2c(c1)nc(NC(=O)c1ccccc1)n2CCCc1ccccc1`, for which the Potency result in test [1] and in test [2] was “inactive” in each case.
For the compound `O=[N+]([O-])c1ccc(Oc2ccc3c(c2)CCC(c2ccccc2)O3)nc1` (configuration not stated), the Potency result in test [1] and in test [2] was “inactive” each time.
`COc1cc(/C=C/C(=O)NCCn2c(C(F)(F)F)cc3ccccc32)cc(OC)c1OC`: the Potency entry in test [1] and in test [2] was “inactive” in each case.
Regarding `CCc1cnc(N2CCC(c3nc(COc4ccc(-n5cnnn5)cc4)cs3)CC2)nc1`, the Potency result in test [1] and in test [2] was “inactive” in each case.
Regarding `C=CC(=O)N1CCC[C@@H](n2nc(-c3cccc(C(=O)Nc4ccc(C(C)C)c(C)c4)c3)c3c(N)ncnc32)C1`, the Potency entry in test [1] and in test [2] was “inactive” throughout.
